Data taken from the supplement of paper PMC3545927.
The other results are listed elsewhere or left out. How many sequences the whole screen found active is unknown.

Biological target: furin, P09958
Test: furin cleavage Z-score vs untreated control; higher = more cleavage, active = 3.5 or more, inactive = 1 or less, 8 variable residues between constant flanks
Procedure, shortened: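 Reactions of 0.01 ml ran for 7.5, 15 or 30 min in 50 mM HEPES pH 7.5 with CaCl2 and NaCl, at 1:10 enzyme:substrate. In them, purified furin acted on bead-held 8-mer peptides fused to a cDNA oligonucleotide. The cleavage Z-score was obtained by lowess-adjusting log sequencing counts of released DNA against furin-free reactions and scaling by median absolute deviation.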

Chain of furin, P09958 (P09958 whole entry): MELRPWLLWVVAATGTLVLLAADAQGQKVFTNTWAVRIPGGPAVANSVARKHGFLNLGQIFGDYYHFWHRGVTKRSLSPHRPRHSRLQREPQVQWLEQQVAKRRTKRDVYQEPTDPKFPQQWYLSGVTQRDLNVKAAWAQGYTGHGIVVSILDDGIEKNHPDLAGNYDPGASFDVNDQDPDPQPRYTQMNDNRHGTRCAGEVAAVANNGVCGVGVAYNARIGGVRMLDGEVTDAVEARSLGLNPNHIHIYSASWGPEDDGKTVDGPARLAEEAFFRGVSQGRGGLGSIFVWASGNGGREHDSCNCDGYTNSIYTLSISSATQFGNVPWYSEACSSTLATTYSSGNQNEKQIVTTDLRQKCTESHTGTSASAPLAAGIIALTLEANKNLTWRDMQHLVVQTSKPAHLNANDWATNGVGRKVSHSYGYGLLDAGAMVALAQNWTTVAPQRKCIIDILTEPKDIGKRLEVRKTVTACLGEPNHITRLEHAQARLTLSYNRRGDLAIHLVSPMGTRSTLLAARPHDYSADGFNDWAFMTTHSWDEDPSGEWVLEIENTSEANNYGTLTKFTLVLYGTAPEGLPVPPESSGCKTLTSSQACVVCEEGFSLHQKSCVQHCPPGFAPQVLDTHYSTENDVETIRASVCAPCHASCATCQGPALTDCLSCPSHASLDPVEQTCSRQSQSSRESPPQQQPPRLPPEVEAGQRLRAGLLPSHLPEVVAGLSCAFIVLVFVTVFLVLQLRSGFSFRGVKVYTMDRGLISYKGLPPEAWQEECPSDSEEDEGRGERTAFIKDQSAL

B1: HC1691 (peptide)
chain: CAMDECSQHLAGNASASA
- furin cleavage Z-score (7.5 min): -1.05 (inactive)
- furin cleavage Z-score (15 min): -0.767 (inactive)
- furin cleavage Z-score (30 min): -1.23 (inactive)

B2: HC2335 (peptide)
chain: CAEHPCHRPSAGNASASA
- furin cleavage Z-score (7.5 min): 0.592 (inactive)
- furin cleavage Z-score (15 min): 0.873 (inactive)
- furin cleavage Z-score (30 min): -0.909 (inactive)

B3: HC566 (peptide)
chain: CADTEVAASCAGNASASA
- furin cleavage Z-score (7.5 min): 0.247 (inactive)
- furin cleavage Z-score (15 min): 0.504 (inactive)
- furin cleavage Z-score (30 min): -0.572 (inactive)

B4: FS-2014 (peptide)
chain: CARGGRDHGDAGNASASA
- furin cleavage Z-score (7.5 min): -0.697 (inactive)
- furin cleavage Z-score (15 min): -0.0412 (inactive)
- furin cleavage Z-score (30 min): -1.45 (inactive)

B5: FS-2554 (peptide)
chain: CARGKRAITDAGNASASA
- furin cleavage Z-score (7.5 min): 9.38 (active)
- furin cleavage Z-score (15 min): 10.5 (active)
- furin cleavage Z-score (30 min): 9.27 (active)

B6: FS-2922 (peptide)
chain: CARFGRGFTVAGNASASA
- furin cleavage Z-score (7.5 min): 0.116 (inactive)
- furin cleavage Z-score (15 min): 0.0326 (inactive)
- furin cleavage Z-score (30 min): 0.349 (inactive)

B7: HC907 (peptide)
chain: CARGKPGIYRAGNASASA
- furin cleavage Z-score (7.5 min): 0.0246 (inactive)
- furin cleavage Z-score (15 min): 1.3
- furin cleavage Z-score (30 min): 0.963 (inactive)

B8: FS-3249 (peptide)
chain: CARGKRATTVAGNASASA
- furin cleavage Z-score (7.5 min): 8.17 (active)
- furin cleavage Z-score (15 min): 9.95 (active)
- furin cleavage Z-score (30 min): 8.35 (active)

B9: FS-1710 (peptide)
chain: CARGMRALGVAGNASASA
- furin cleavage Z-score (7.5 min): -0.000681 (inactive)
- furin cleavage Z-score (15 min): 0.448 (inactive)
- furin cleavage Z-score (30 min): 0.128 (inactive)

B10: HC202 (peptide)
chain: CAWPLYGNEGAGNASASA
- furin cleavage Z-score (7.5 min): 0.645 (inactive)
- furin cleavage Z-score (15 min): -0.347 (inactive)
- furin cleavage Z-score (30 min): 0.229 (inactive)

B11: HC148 (peptide)
chain: CAEVVTMTWVAGNASASA
- furin cleavage Z-score (7.5 min): 0.302 (inactive)
- furin cleavage Z-score (15 min): 0.42 (inactive)
- furin cleavage Z-score (30 min): 1.21

B12: HC502 (peptide)
chain: CAPALSTGLIAGNASASA
- furin cleavage Z-score (7.5 min): 1.72
- furin cleavage Z-score (15 min): 1.24
- furin cleavage Z-score (30 min): -0.0208 (inactive)

B13: FS-2730 (peptide)
chain: CARNKRYALTAGNASASA
- furin cleavage Z-score (7.5 min): 4.76 (active)
- furin cleavage Z-score (15 min): 6.64 (active)
- furin cleavage Z-score (30 min): 8.66 (active)

B14: FS-2070 (peptide)
chain: CARRKRTAVTAGNASASA
- furin cleavage Z-score (7.5 min): 8.61 (active)
- furin cleavage Z-score (15 min): 9.73 (active)
- furin cleavage Z-score (30 min): 8.8 (active)

B15: HC1056 (peptide)
chain: CAMAFTAAVTAGNASASA
- furin cleavage Z-score (7.5 min): 0.143 (inactive)
- furin cleavage Z-score (15 min): -0.123 (inactive)
- furin cleavage Z-score (30 min): 0.0661 (inactive)

B16: FS-2331 (peptide)
chain: CARFDRFILTAGNASASA
- furin cleavage Z-score (7.5 min): -0.835 (inactive)
- furin cleavage Z-score (15 min): 0.56 (inactive)
- furin cleavage Z-score (30 min): 1.87

B17: FS-2231 (peptide)
chain: CARRKRYALTAGNASASA
- furin cleavage Z-score (7.5 min): 5.6 (active)
- furin cleavage Z-score (15 min): 9.1 (active)
- furin cleavage Z-score (30 min): 7.92 (active)

B18: HC2242 (peptide)
chain: CAEVVTSTQVAGNASASA
- furin cleavage Z-score (7.5 min): 0.0534 (inactive)
- furin cleavage Z-score (15 min): -0.769 (inactive)
- furin cleavage Z-score (30 min): -0.513 (inactive)

B19: HC1746 (peptide)
chain: CAMEECSQMLAGNASASA
- furin cleavage Z-score (7.5 min): 0.461 (inactive)
- furin cleavage Z-score (15 min): -0.78 (inactive)
- furin cleavage Z-score (30 min): 0.807 (inactive)

B20: HC156 (peptide)
chain: CAEVVTTTWVAGNASASA
- furin cleavage Z-score (7.5 min): 0.967 (inactive)
- furin cleavage Z-score (15 min): 0.111 (inactive)
- furin cleavage Z-score (30 min): 0.291 (inactive)

B21: FS-716 (peptide)
chain: CASCLRHKRSAGNASASA
- furin cleavage Z-score (7.5 min): 4.23 (active)
- furin cleavage Z-score (15 min): 3.94 (active)
- furin cleavage Z-score (30 min): 4 (active)

B22: FS-1474 (peptide)
chain: CAQESQKKRSAGNASASA
- furin cleavage Z-score (7.5 min): -0.591 (inactive)
- furin cleavage Z-score (15 min): -0.0857 (inactive)
- furin cleavage Z-score (30 min): 0.142 (inactive)

B23: FS-667 (peptide)
chain: CAINFRDKRSAGNASASA
- furin cleavage Z-score (7.5 min): 10.5 (active)
- furin cleavage Z-score (15 min): 11.5 (active)
- furin cleavage Z-score (30 min): 8.52 (active)

B24: FS-1341 (peptide)
chain: CAIERRKKRSAGNASASA
- furin cleavage Z-score (7.5 min): 11.5 (active)
- furin cleavage Z-score (15 min): 11.5 (active)
- furin cleavage Z-score (30 min): 10.3 (active)

B25: FS-879 (peptide)
chain: CATEKRKKRSAGNASASA
- furin cleavage Z-score (7.5 min): 10.8 (active)
- furin cleavage Z-score (15 min): 10.5 (active)
- furin cleavage Z-score (30 min): 9.01 (active)

B26: HC252 (peptide)
chain: CASCLTVPASAGNASASA
- furin cleavage Z-score (7.5 min): -0.0568 (inactive)
- furin cleavage Z-score (15 min): -0.538 (inactive)
- furin cleavage Z-score (30 min): -1.9 (inactive)

B27: HC1734 (peptide)
chain: CAMEECSKHLAGNASASA
- furin cleavage Z-score (7.5 min): 0.481 (inactive)
- furin cleavage Z-score (15 min): 1.71
- furin cleavage Z-score (30 min): -0.626 (inactive)

B28: HC104 (peptide)
chain: CAVVCCLMSYAGNASASA
- furin cleavage Z-score (7.5 min): -0.57 (inactive)
- furin cleavage Z-score (15 min): -0.101 (inactive)
- furin cleavage Z-score (30 min): -0.447 (inactive)

B29: HC2139 (peptide)
chain: CAEPVVCCSMAGNASASA
- furin cleavage Z-score (7.5 min): 0.036 (inactive)
- furin cleavage Z-score (15 min): -1.42 (inactive)
- furin cleavage Z-score (30 min): 1.07

B30: HC1400 (peptide)
chain: CAVLDSHYQDAGNASASA
- furin cleavage Z-score (7.5 min): -0.288 (inactive)
- furin cleavage Z-score (15 min): -1.98 (inactive)
- furin cleavage Z-score (30 min): 0.522 (inactive)

B31: FS-508 (peptide)
chain: CATEHRVCRSAGNASASA
- furin cleavage Z-score (7.5 min): 3.96 (active)
- furin cleavage Z-score (15 min): 5.27 (active)
- furin cleavage Z-score (30 min): 4.89 (active)

B32: FS-1342 (peptide)
chain: CAIERVHKRSAGNASASA
- furin cleavage Z-score (7.5 min): 6.81 (active)
- furin cleavage Z-score (15 min): 7.58 (active)
- furin cleavage Z-score (30 min): 7.96 (active)

B33: FS-1484 (peptide)
chain: CASDDRLCRSAGNASASA
- furin cleavage Z-score (7.5 min): -0.386 (inactive)
- furin cleavage Z-score (15 min): 0.196 (inactive)
- furin cleavage Z-score (30 min): -1 (inactive)

B34: HC1205 (peptide)
chain: CAEYVEIRQVAGNASASA
- furin cleavage Z-score (7.5 min): -0.199 (inactive)
- furin cleavage Z-score (15 min): -0.194 (inactive)
- furin cleavage Z-score (30 min): 1.29

B35: FS-3103 (peptide)
chain: CARTARSEEDAGNASASA
- furin cleavage Z-score (7.5 min): -1.19 (inactive)
- furin cleavage Z-score (15 min): -0.787 (inactive)
- furin cleavage Z-score (30 min): 0.992 (inactive)

B36: FS-2138 (peptide)
chain: CARFARHVSPAGNASASA
- furin cleavage Z-score (7.5 min): 10.5 (active)
- furin cleavage Z-score (15 min): 9.18 (active)
- furin cleavage Z-score (30 min): 9.56 (active)

B37: HC1057 (peptide)
chain: CAFTAAVTSPAGNASASA
- furin cleavage Z-score (7.5 min): -0.794 (inactive)
- furin cleavage Z-score (15 min): -0.905 (inactive)
- furin cleavage Z-score (30 min): -0.554 (inactive)

B38: FS-1759 (peptide)
chain: CARPEKSVNKAGNASASA
- furin cleavage Z-score (7.5 min): -1.61 (inactive)
- furin cleavage Z-score (15 min): 0.261 (inactive)
- furin cleavage Z-score (30 min): -0.528 (inactive)

B39: FS-2611 (peptide)
chain: CARTARAVSPAGNASASA
- furin cleavage Z-score (7.5 min): 5.89 (active)
- furin cleavage Z-score (15 min): 8.14 (active)
- furin cleavage Z-score (30 min): 7.16 (active)

B40: FS-3102 (peptide)
chain: CARTARAWGKAGNASASA
- furin cleavage Z-score (7.5 min): -0.427 (inactive)
- furin cleavage Z-score (15 min): 0.174 (inactive)
- furin cleavage Z-score (30 min): 1.29

B41: FS-2094 (peptide)
chain: CARTARSTNKAGNASASA
- furin cleavage Z-score (7.5 min): 5.26 (active)
- furin cleavage Z-score (15 min): 7.87 (active)
- furin cleavage Z-score (30 min): 5.51 (active)

B42: FS-2633 (peptide)
chain: CARAARGTSPAGNASASA
- furin cleavage Z-score (7.5 min): -0.591 (inactive)
- furin cleavage Z-score (15 min): -1.01 (inactive)
- furin cleavage Z-score (30 min): 1.21

B43: HC1158 (peptide)
chain: CALKAKLMPQAGNASASA
- furin cleavage Z-score (7.5 min): 1.55
- furin cleavage Z-score (15 min): 0.58 (inactive)
- furin cleavage Z-score (30 min): -1.58 (inactive)

B44: HC82 (peptide)
chain: CAVVCGSMSYAGNASASA
- furin cleavage Z-score (7.5 min): -0.0603 (inactive)
- furin cleavage Z-score (15 min): -1.58 (inactive)
- furin cleavage Z-score (30 min): 0.38 (inactive)
